ChEMBL document CHEMBL4513141, “CO-ADD screening of NIH (USA) - Clinical Collection” (2021)
Where “and” joins values, the source holds several entries; their conditions need not be identical. Equal values may be shown once. Measured potencies and affinities stand elsewhere. Square brackets hold non-standard residues; d marks the D form. Peptide text beside a SMILES is read from it. pGlu = O=C1CC[C@@H](C(=O)O)N1; Thz = O=C(O)[C@@H]1CSCN1

Key:
[1] = test system: Staphylococcus aureus; conditions: Concentration 20 uM, ASSAY_TEST Inhibition of Bacterial Growth, detection method Absorption (OD600), MEDIA CAMHB, plate type 384well, NBS, CORNING #3640, time 18 hr
[2] = test system: Escherichia coli; conditions: Concentration 20 uM, ASSAY_TEST Inhibition of Bacterial Growth, detection method Absorption (OD600), MEDIA CAMHB, plate type 384well, NBS, CORNING #3640, time 18 hr

Row | SMILES | Inhibition [1] [%] | Inhibition [2] [%] | Inhibition ([1]; 20 µM) | Inhibition ([2]; 20 µM)
1 | Cl.O.O=C(c1ccc(F)cc1)C1CCN(CCn2c(=S)[nH]c3ccccc3c2=O)CC1 | 2.33 | 1.4 | – | –
2 | C[C@@H]1C[C@H]2[C@@H]3CCC4=CC(=O)C=C[C@]4(C)[C@@]3(F)[C@@H](O)C[C@]2(C)[C@@]1(O)C(=O)CO [DEXAMETHASONE] | – | – | -14.23% and -13.77% | 5.83% and 4.46%
3 | Cc1ccccc1C(OCCN(C)C)c1ccccc1.Cl (stereo unspecified) [ORPHENADRINE HYDROCHLORIDE] | 13.17 | -1.64 | – | –
4 | Cc1ccc(N(CC2=NCCN2)c2cccc(O)c2)cc1 [PHENTOLAMINE] | 2.09 | -2.29 | – | –
5 | Cc1cccc(Nc2ccccc2C(=O)O)c1C [MEFENAMIC ACID] | 15.6 | 6.03 | – | –
6 | C[C@]12C[C@H](O)[C@H]3[C@@H](CCC4=CC(=O)CC[C@@]43C)[C@@H]1CC[C@@H]2C(=O)CO [CORTICOSTERONE] | 12.8 | 2.35 | – | –
7 | CC(=O)SCC(Cc1ccccc1)C(=O)NCC(=O)OCc1ccccc1 (stereo unspecified) [RACECADOTRIL] | 11.13 | -5.63 | – | –
8 | CCC1=C[C@H]2CN(C1)Cc1c([nH]c3ccccc13)[C@@](C(=O)OC)(c1cc3c(cc1OC)N(C)[C@H]1[C@@](O)(C(=O)OC)[C@H](OC(C)=O)[C@]4(CC)C=CCN5CC[C@]31[C@@H]54)C2.O=C(O)C(O)C(O)C(=O)O.O=C(O)C(O)C(O)C(=O)O | 13.36 | 2.61 | – | –
9 | C[C@@H]1CN(CCCn2c3ccccc3c3ccccc32)C[C@H](C)N1.Cl.O | 5.93 | 5.61 | – | –
10 | Cl.Nc1nc2ccc(OC(F)(F)F)cc2s1 | 13.98 | 2.43 | – | –
11 | C[C@H]1O[C@@H](O[C@H]2[C@@H](O)C[C@H](O[C@H]3[C@@H](O)C[C@H](O[C@H]4CC[C@@]5(C)[C@H](CC[C@@H]6[C@@H]5C[C@@H](O)[C@]5(C)C(C7=CC(=O)OC7)CC[C@]65O)C4)O[C@@H]3C)O[C@@H]2C)C[C@H](O)[C@@H]1O (stereo partly specified) | 15.53 | -7.29 | – | –
12 | COc1ccc([C@@H]2Sc3ccccc3N(CCN(C)C)C(=O)[C@@H]2OC(C)=O)cc1.Cl [DILTIAZEM HYDROCHLORIDE] | 12.74 | 5.44 | – | –
13 | CCN(CC)CCNC(=O)c1cc(Cl)c(N)cc1OC.Cl | 7.88 | -6.93 | – | –
14 | O=C1N[C@H](C(=O)O)CS1 [PROCYSTEINE] | 10.52 | 6.28 | – | –
15 | CC(=O)OCC(=O)[C@@]1(O)CC[C@H]2[C@@H]3CCC4=CC(=O)C=C[C@]4(C)[C@H]3[C@@H](O)C[C@@]21C [PREDNISOLONE ACETATE] | 11.59 | 1.81 | – | –
16 | N[C@@H](Cc1cc(I)c(Oc2cc(I)c(O)c(I)c2)c(I)c1)C(=O)O [LEVOTHYROXINE] | -5.39 | -12.96 | – | –
17 | C[C@]12CC[C@@H]3c4ccc(O)cc4CC[C@H]3[C@@H]1CC[C@@H]2O [ESTRADIOL] | 2.2 | -0.2 | – | –
18 | CC(COc1ccccc1)NC(C)C(O)c1ccc(O)cc1.Cl (stereo unspecified) [ISOXSUPRINE HYDROCHLORIDE] | 10.12 | -2.1 | – | –
19 | CC1=C(/C=C/C(C)=C/C=C/C(C)=C/C(=O)O)C(C)(C)CCC1 [TRETINOIN] | 13.92 | 7.4 | – | –
20 | CC(C(=O)O)c1cccc(C(=O)c2ccccc2)c1 (stereo unspecified) [KETOPROFEN] | 6.88 | -2.29 | – | –
21 | CCN1CCC[C@H]1CNC(=O)c1c(O)c(Cl)cc(Cl)c1OC [RACLOPRIDE] | 2.11 | 10.63 | – | –

Row | SMILES | Inhibition [1] [%] | Inhibition [2] [%] | Inhibition ([1]; 20 µM) | Inhibition ([2]; 20 µM)
22 | CC=CC(=O)N(CC)c1ccccc1C | 8.78 | 0.72 | – | –
23 | COC1=CC(=O)C[C@@H](C)[C@]12Oc1c(Cl)c(OC)cc(OC)c1C2=O [GRISEOFULVIN] | 7.83 | 2.08 | – | –
24 | Cc1nccn1CC1CCc2c(c3ccccc3n2C)C1=O (stereo unspecified) [ONDANSETRON] | 4.05 | 7.33 | – | –
25 | CCOC(=O)[C@@H](CCc1ccccc1)N[C@@H](C)C(=O)N1CCC[C@H]1C(=O)O.O=C(O)/C=C\C(=O)O | 8.37 | -3.24 | – | –
26 | CC1(C)O[C@@H]2C[C@H]3[C@@H]4C[C@H](F)C5=CC(=O)C=C[C@]5(C)[C@H]4[C@@H](O)C[C@]3(C)[C@]2(C(=O)CO)O1 [FLUNISOLIDE] | 6.94 | 3.33 | – | –
27 | CC(=O)NCCCCCCNC(C)=O [HEXAMETHYLENEBISACETAMIDE] | -6.23 | 3.8 | – | –
28 | Cn1ccnc1S [METHIMAZOLE] | 17.02 | 5.86 | – | –
29 | Nc1ccn([C@@H]2CS[C@H](CO)O2)c(=O)n1 [LAMIVUDINE] | 9.88 | 8.04 | – | –
30 | O=C1CC[C@@H](C(=O)N2CSC[C@H]2C(=O)O)N1 [PIDOTIMOD] ([pGlu]-[Thz]-OH) | 9.9 | 2.88 | – | –
31 | COc1ccc(CN2CCN(C(c3ccc(F)cc3)c3ccc(F)cc3)CC2)c(OC)c1OC.Cl.Cl | 8.66 | -0.33 | – | –
32 | CCCc1cc(=O)[nH]c(=S)[nH]1 [PROPYLTHIOURACIL] | 17.4 | 8.71 | – | –
33 | C=C[C@H]1CN2CC[C@H]1C[C@@H]2[C@@H](O)c1ccnc2ccc(OC)cc12 [QUINIDINE] | 10.07 | -1.55 | – | –
34 | COC(=O)[C@H](c1ccccc1Cl)N1CCc2sccc2C1 [CLOPIDOGREL] | 12.7 | -0.51 | – | –
35 | CN(C)CCCN1c2ccccc2Sc2ccc(Cl)cc21.Cl [CHLORPROMAZINE HYDROCHLORIDE] | 10.22 | 2.59 | – | –
36 | CC(Cc1ccccc1)(NC(=O)CN)c1ccccc1.Cl (stereo unspecified) [REMACEMIDE HYDROCHLORIDE] | 12.25 | -0.35 | – | –
37 | CN1CCc2cc(Cl)c(O)cc2[C@@H](c2ccccc2)C1.Cl | 10.41 | 0.35 | – | –
38 | CNCC[C@H](Oc1cccc2ccccc12)c1cccs1.Cl [DULOXETINE HYDROCHLORIDE] | -17.99 | 4.45 | – | –
39 | COC(=O)C1=C(C)NC(C)=C(C(=O)OCC(C)C)C1c1ccccc1[N+](=O)[O-] (stereo unspecified) [NISOLDIPINE] | 10.19 | 14.24 | – | –
40 | CNNCc1ccc(C(=O)NC(C)C)cc1.Cl [PROCARBAZINE HYDROCHLORIDE] | 12.92 | -2.72 | – | –
41 | O=C(O)COCCN1CCN(C(c2ccccc2)c2ccc(Cl)cc2)CC1 (stereo unspecified) [CETIRIZINE] | 14.64 | -0.91 | – | –
42 | CC(=O)OCC(CCn1cnc2cnc(N)nc21)COC(C)=O [FAMCICLOVIR] | 12.23 | 6.38 | – | –

Row | SMILES | Inhibition [1] [%] | Inhibition [2] [%] | Inhibition ([1]; 20 µM) | Inhibition ([2]; 20 µM)
43 | CC(C)[C@H](N)C(=O)OCCOCn1cnc2c(=O)nc(N)[nH]c21.Cl [VALACYCLOVIR HYDROCHLORIDE] | 12.39 | 2.88 | – | –
44 | CCCSc1ccc2[nH]c(NC(=O)OC)nc2c1 [ALBENDAZOLE] | 3.05 | 1.87 | – | –
45 | CS(=O)(=O)O.Oc1ccc(C2CNCCc3c2cc(O)c(O)c3Cl)cc1 (stereo unspecified) [FENOLDOPAM MESYLATE] | 13.63 | -0.49 | – | –
46 | CC(=O)CCCCn1cnc2c1c(=O)n(C)c(=O)n2C [LOMIFYLLINE] | 12.49 | 5.02 | – | –
47 | CN1CCN(C2=Nc3ccccc3Oc3ccc(Cl)cc32)CC1.O=C(O)CCC(=O)O [LOXAPINE SUCCINATE] | 9.14 | 4.68 | – | –
48 | COc1nc(C)nc(Cl)c1NC1=NCCN1.Cl [MOXONIDINE HYDROCHLORIDE] | -14.16 | 3.63 | – | –
49 | CN(C)[C@@H]1C(=O)C(C(=O)NCN2CCCC2)=C(O)[C@@]2(O)C(O)=C3C(=O)c4c(O)cccc4[C@@](C)(O)C3CC12 (stereo partly specified) | 23.2 | 5.47 | – | –
50 | COc1cc(C(=O)NC2CCCNC2)cc(OC)c1OC (stereo unspecified) [TROXIPIDE] | 21.18 | 2.83 | – | –
51 | CCN(CC)CCOC(=O)c1ccc(N)cc1.Cl [PROCAINE HYDROCHLORIDE] | 7.14 | 4.36 | – | –
52 | Cl.Cn1c(NCCN(CCO)CCCc2ccc([N+](=O)[O-])cc2)cc(=O)n(C)c1=O | -11.53 | 3.31 | – | –
53 | CN1CCN(c2nc3cc(C(F)(F)F)ccc3n3cccc23)CC1.O=C(O)/C=C\C(=O)O.O=C(O)/C=C\C(=O)O | 3.37 | 4.75 | – | –
54 | CC1=C(/C=C/C(C)=C/C=C/C(C)=C\C(=O)O)C(C)(C)CCC1 [ISOTRETINOIN] | 5.02 | -1.2 | – | –
55 | CN1CCN(CCCN2c3ccccc3Sc3ccc(Cl)cc32)CC1.O=C(O)/C=C\C(=O)O.O=C(O)/C=C\C(=O)O [PROCHLORPERAZINE MALEATE] | 13.38 | 1.77 | – | –
56 | CC1CCN(CCCC(=O)c2ccc(F)cc2)CC1.Cl | 4.4 | 6.76 | – | –
57 | N[C@@H]1CONC1=O [CYCLOSERINE] | 14.71 | 1.47 | – | –
58 | O.OC[C@H]1O[C@@H](n2cnc3c(NC4CCCC4)nc(Cl)nc32)[C@@H](O)C1O (stereo partly specified) | 16.71 | -5.97 | – | –
59 | Br.CN(C)CCCC1(c2ccc(F)cc2)OCc2cc(C#N)ccc21 (stereo unspecified) [CITALOPRAM HYDROBROMIDE] | 3.11 | -2.5 | – | –
60 | Oc1ncc(F)cn1 | 12.62 | 10.23 | – | –
61 | COCCOC(=O)C1=C(C)NC(C)=C(C(=O)OC(C)C)C1c1cccc([N+](=O)[O-])c1 (stereo unspecified) [NIMODIPINE] | 7.57 | 4.2 | – | –
62 | C#C[C@]1(O)CC[C@H]2[C@@H]3CCc4cc(OC)ccc4[C@H]3CC[C@@]21C [MESTRANOL] | 8.43 | -2.89 | – | –
63 | CC(=O)[C@@]1(O)CC[C@H]2[C@@H]3C[C@H](C)C4=CC(=O)CC[C@]4(C)[C@H]3CC[C@@]21C | 8.66 | -5.84 | – | –
